Test systems include T-47D breast; BT-549 breast; MDA-MB-435 melanoma; MCF7 breast; HCT-116 colon; HCC-2998 colon; KM12 colon; SW-620 colon.
What all share (test): NCI-60 one-dose screen, 48 h (100 = growth as untreated, 0 = no growth, -100 = all killed)
Settings in all cases: 10 µM unless noted

Molecules are shown by their SMILES. This is part of a sample that, as a whole, favours compounds with a hit. Of some 83,000 tested, about 20% had one in any assay.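 Compound tested at a single concentration for 48 hours in 96-well plates; a percent growth value below 10 was scored as active.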 A number with no mark means an inactive call. The source made the active and inactive calls.

As to `CCc1ccc(-c2nc(SCC(=O)NC3CCCCC3)n[nH]2)cc1`, the growth is 81.7% in the assay on T-47D breast; 84.6% in the assay with BT-549 breast; 59.2% with MDA-MB-435 melanoma; 88.8% in the assay on MCF7 breast; 74.2% in the assay on HCT-116 colon; 76.3% with HCC-2998 colon. In addition, in the assay with KM12 colon, the growth is 82.2%.
On to `Nc1ncnc2c1CN(Cc1ccccc1)CC2`, for which the growth in the assay with T-47D breast was 105%; with BT-549 breast it was 108%; with MDA-MB-435 melanoma, 107%; in the assay on MCF7 breast, 93.6%; in the assay with HCT-116 colon, 102%; in the assay with HCC-2998 colon, 98.5%. In the assay with KM12 colon, the growth was 108%.
Take `N[C@H](CS)C(=O)O`: the growth in the assay on T-47D breast is 103%; in the assay on BT-549 breast it was 98.3%; in the assay on MDA-MB-435 melanoma, 104%; in the assay on MCF7 breast, 87.9%; with HCT-116 colon, 112%; in the assay with HCC-2998 colon it was 112%. The growth in the assay on KM12 colon is 109%.
Regarding `O=C(/C=C/c1ccc([N+](=O)[O-])cc1)c1ccc2c3c(cccc13)CC2`, the growth is 69.1% in the assay on T-47D breast; 84% in the assay on BT-549 breast; 97.8% in the assay with MDA-MB-435 melanoma; 22% with MCF7 breast; 38.6% with HCT-116 colon; 79.3% in the assay on HCC-2998 colon. Also, the growth in the assay with KM12 colon is 72.5%.
Take `COc1ccc(-c2nnc3c4[nH]cnc4ncn23)c(OC)c1`: the growth was 28.5% in the assay on T-47D breast; 13.2% with MDA-MB-435 melanoma; 23.2% in the assay with SW-620 colon; 7.19% (active) in the assay with MCF7 breast; 14.8% with HCT-116 colon; 26.3% in the assay with HCC-2998 colon. Also, the growth in the assay on KM12 colon is 22.5%.
`Oc1ccc(/C=N/Nc2nc3ccccc3s2)c(O)c1`: the growth with T-47D breast is 26.8%; with BT-549 breast, 43.8%; with MCF7 breast, 26.5%; with HCT-116 colon, 25.2%; in the assay on KM12 colon, 15.7%.
Consider `COc1cccc(-c2nc3cc(NC(=O)c4ccc(Cl)c(C#N)c4)ccc3o2)c1`, for which the growth was -20.4% (active) in the assay on T-47D breast; -73.3% (active) in the assay on MDA-MB-435 melanoma; 46.9% in the assay on SW-620 colon; 8% (active) in the assay with MCF7 breast; -92.2% (active) in the assay with HCT-116 colon; 29.6% in the assay with HCC-2998 colon. Further, the growth in the assay on KM12 colon is -51.8% (active).
Turning to `N/C(=N\c1nc2ccccc2s1)NC(=O)Nc1ccccc1Cl`, the growth with T-47D breast is 37%; with BT-549 breast, 18.6%; in the assay with MCF7 breast, 21.1%; in the assay with HCT-116 colon, 13%; with HCC-2998 colon, 14.2%; in the assay with KM12 colon, 12.7%.
Regarding `COc1ccc([N+](=O)[O-])c(S(=O)(=O)c2ccc(Cl)cc2)n1`, the growth is 65.2% in the assay with T-47D breast; 40.9% with MDA-MB-435 melanoma; 14.4% in the assay on SW-620 colon; 18.1% with MCF7 breast; 20.9% in the assay on HCT-116 colon; 104% in the assay on HCC-2998 colon. Further, the growth with KM12 colon is 97.7%.
In the case of `Nc1ccc2c(c1)Cc1cc(Cl)c(Cl)cc1-2`, the growth was 85.3% in the assay with T-47D breast; 60.4% in the assay with BT-549 breast; 38.1% in the assay on SW-620 colon; 30% in the assay with MCF7 breast; 49.5% with HCT-116 colon; 66.4% with HCC-2998 colon. Further, the growth in the assay with KM12 colon is 52.2%.
`COc1ccc(-c2cc(-c3cccnc3)nc(S(=O)(=O)CC(=O)Nc3ccc(C)cc3)c2C#N)cc1OC`: the growth with T-47D breast is 64%; in the assay with MDA-MB-435 melanoma, 98.6%; in the assay with SW-620 colon, 98.3%; with MCF7 breast, 88.4%; in the assay with HCT-116 colon, 85.8%; in the assay with HCC-2998 colon, 91.9%. Besides, the growth in the assay with KM12 colon was 95.9%.
On to `COc1ccc(N2CCN(CC(=O)N3CCN(c4nnc(-c5ccc(Cl)cc5)c(-c5ccc(Cl)cc5)n4)CC3)CC2)cc1`, for which the growth with T-47D breast was 31.6%; in the assay with BT-549 breast, 66.1%; in the assay on SW-620 colon, 69.2%; in the assay on MCF7 breast, 37.3%; in the assay on HCT-116 colon it was 29.2%; with HCC-2998 colon, 51%. Besides, the growth with KM12 colon was 44.7%.
With `COc1ccc(-c2cc(-c3cccnc3)nc3sc(C(=O)Nc4ccccc4)c(N)c23)cc1OC`, the growth is 55.8% in the assay on T-47D breast; 76.1% with MDA-MB-435 melanoma; 85.5% with SW-620 colon; 65.4% in the assay on MCF7 breast; 50.5% with HCT-116 colon; 80.3% with HCC-2998 colon. Also, in the assay with KM12 colon, the growth was 61.3%.
Turning to `O=c1[nH]c(SCc2ccccc2)nc2nc(Nc3ccc(NC(=S)Nc4ccccc4)cc3)nc(-c3ccc(O)cc3O)c12`, the growth with T-47D breast was 73.1%; with BT-549 breast, 91.7%; in the assay with SW-620 colon, 96.8%; with MCF7 breast, 99.2%; in the assay with HCT-116 colon, 102%; with HCC-2998 colon, 98.6%. Further, in the assay on KM12 colon, the growth was 89.4%.
Consider `Cc1ccc(-c2c3c(N)nc(-c4ccncc4)nc3nc3c2c(C)nn3-c2ccccc2)cc1`, for which the growth was 35.6% in the assay on T-47D breast; 59.4% in the assay on BT-549 breast; 39.5% in the assay with SW-620 colon; 1.86% (active) in the assay with MCF7 breast; 12.7% in the assay with HCT-116 colon; 99.8% with HCC-2998 colon. In the assay on KM12 colon, the growth was 74.7%.
As to `N#Cc1c(-c2ccccc2)cc(-c2ccccc2)n(CCC(=O)O)c1=O`, the growth with T-47D breast is 44.1%; with BT-549 breast, 27.2%; in the assay on SW-620 colon, 37.3%; in the assay with MCF7 breast, 35%; with HCT-116 colon, 40%; in the assay on HCC-2998 colon, 74.3%. The growth in the assay on KM12 colon was 34.5%.
Regarding `O=C1NC(=O)/C(=C\c2ccco2)S1`, the growth with T-47D breast was 95.4%; in the assay with BT-549 breast it was 104%; in the assay with SW-620 colon, 100%; with MCF7 breast, 104%; in the assay with HCT-116 colon it was 108%; in the assay on HCC-2998 colon, 116%. The growth with KM12 colon was 103%.
Take `COc1cc(/C=C/c2cc(/C=C/c3ccc(O)c(OC)c3)n(C(=O)c3ccc(Cl)cc3)n2)ccc1O`: the growth in the assay with T-47D breast was 11.2%; with MDA-MB-435 melanoma, -45.2% (active); with SW-620 colon it was 16.4%; in the assay with MCF7 breast, 20.1%; in the assay with HCT-116 colon, 0.953% (active); with HCC-2998 colon, 52%. Moreover, in the assay with KM12 colon, the growth is 10.8%.
As for `CC(=O)[C@H]1CC[C@H]2[C@@H]3C[C@H](C)C4=CC(=O)CC[C@]4(C)[C@H]3C(=O)C[C@]12C`, the growth in the assay with T-47D breast was 87.5%; with BT-549 breast, 98%; in the assay on SW-620 colon it was 98.6%; with MCF7 breast it was 99.3%; with HCT-116 colon, 93.1%; in the assay on KM12 colon, 110%.
On to `COc1ccc(NC(=O)[C@@H]2C[C@H]2c2ccccc2)c(C(N)=O)c1`, for which the growth is 91.1% in the assay on T-47D breast; 51.8% in the assay with MDA-MB-435 melanoma; 90.9% with SW-620 colon; 97.7% in the assay on MCF7 breast; 108% in the assay on HCT-116 colon; 94.7% with HCC-2998 colon. In the assay with KM12 colon, the growth is 87.4%.
On to `COc1ccc(NC(=O)c2ccc(-c3ccccc3)cc2)c(C(N)=O)c1`, for which the growth in the assay on T-47D breast is 88.6%; in the assay with MDA-MB-435 melanoma, 98.5%; in the assay with SW-620 colon, 110%; in the assay with MCF7 breast, 96.6%; with HCT-116 colon it was 106%; with HCC-2998 colon, 102%. In addition, the growth in the assay with KM12 colon is 99.2%.
As to `COc1ccc(CC(=O)Nc2nn3c(-c4cc(C(F)(F)F)cc(C(F)(F)F)c4)nnc3s2)cc1`, the growth with T-47D breast was 42.7%; with MDA-MB-435 melanoma it was 57.1%; in the assay with SW-620 colon, 84.2%; in the assay with MCF7 breast, 66.9%; in the assay on HCT-116 colon, 61.9%; in the assay on KM12 colon, 65.7%.
`FC(F)(F)c1cc(-c2nnc3n2N=C(N2CCCC2)CS3)cc(C(F)(F)F)c1`: the growth in the assay with T-47D breast is 64%; in the assay with MDA-MB-435 melanoma, 96.8%; in the assay with SW-620 colon, 95.9%; with MCF7 breast, 95.3%; with HCT-116 colon, 42.5%; with KM12 colon, 89.2%.
Consider `COc1ccc2c(c1)CC[C@@H]1[C@@H]2CC[C@]2(C)[C@@H](O)C(=O)C[C@@H]12`, for which the growth was 106% in the assay on T-47D breast; 103% with BT-549 breast; 105% with SW-620 colon; 129% in the assay on MCF7 breast; 99.7% in the assay on HCT-116 colon; 110% in the assay on KM12 colon.
`O=c1sc2ncnc3ncn1c32`: the growth with T-47D breast is 34.5%; with MDA-MB-435 melanoma it was 29.5%; in the assay with SW-620 colon it was 73.1%; with MCF7 breast it was 22.4%; in the assay with HCT-116 colon it was 50.9%; in the assay with HCC-2998 colon, 79.5%. Also, the growth in the assay on KM12 colon was 70%.

The values are drawn from PubChem BioAssay (NCI).
